Reference: PubChem BioAssay AID652154 (Broad Institute, 2013)
Where “and” joins values, the source holds several entries; their conditions need not be identical. Equal entries are not always repeated. About 4,200 (1.2%) of roughly 360,000 compounds were called active. This is one part of a sample in which actives are shown more often than they occur.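 Rule for the calls: active = mean replicate inhibition at least 60% with every replicate also reaching 60%; inconclusive = only one of the two criteria is met; inactive = mean below 60% and not all replicates reaching 60%.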 Some structures have more than one record in an assay (separate samples or runs), and their calls can disagree.

Assay: inhibitors of PAX8-driven TPO luciferase reporter, primary screen, RMG-I cells, single concentration (AID 652154);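 note: luciferase light reporting Pax8 driven TPO promoter activity; plate controls were median of neutral control wells for no effect and mitoxantrone controls for full effect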
Details: SteadyGlo, 24 h, at 12.6 µM, stronger effect = higher value

Row | SMILES | inhibition
1 | O=C(C[C@@H]1C[C@@H]2c3cc(NS(=O)(=O)c4ccc(F)cc4)ccc3O[C@@H]2[C@H](CO)O1)N1CCCCC1 | 9.01% (inactive)
2 | COc1ccc(CNC(=O)CN2C(=O)c3ccccc3S2(=O)=O)cc1 | 75.6% (active)
3 | O=C(C(=O)N1CCC(CNS(=O)(=O)Cc2ccccc2)CC1)c1cc2ccccc2o1 | 10% (inactive)
4 | N#Cc1c(NC(=O)CCCl)sc2c1CCCCC2 | 60.9% (active)
5 | CCCC#Cc1cnc2c(c1)C(=O)N([C@@H](C)CO)C[C@@H](C)[C@@H](CN(C)C(=O)c1ccccc1)O2 | 8.32% (inactive)
6 | CCCNC(=O)C[C@H]1CC[C@H]2[C@H](COc3ccc(NC(=O)CC)cc3C(=O)N2C)O1 | -14.6% (inactive)
7 | Cc1noc(/C=C/c2ccco2)c1S(=O)(=O)N1CCC(C(=O)Nc2ccc(Cl)cn2)CC1 | 74.4% (active)
8 | COc1ccc2c3c([nH]c2c1)[C@H](CO)N(C(=O)C1CCCCC1)CC31CCN(C(=O)c2ccncc2)CC1 | 3.94% (inactive)
9 | COCC(=O)Nc1ccc2c(c1)C(=O)N(C)C[C@@H](OC)[C@@H](C)CN(C(=O)Cc1ccccn1)[C@@H](C)CO2 | -15.1% (inactive)
10 | CC1Cc2ccccc2N1C(=O)CSc1nnc(-c2ccc(S(=O)(=O)N3CCCC3)cc2)n1C (stereo not given) | 20.8% (inactive)
11 | C[C@@H]1CN([C@@H](C)CO)C(=O)c2cccc(NC(=O)CCCCCC(=O)Nc3ccccc3N)c2O[C@H]1CN(C)C(=O)Nc1ccccc1 | -12.6% (inactive)
12 | Cc1cc(=O)c2ccc(NC(=O)c3ccccc3)cc2[nH]1 | -7.38% (inactive)
13 | C=C(C)Cn1c(N2CCCC2)nc2c1c(=O)[nH]c(=O)n2C | -3.4% (inactive)
14 | C[C@@H]1CN([C@@H](C)CO)C(=O)Cc2cc(NC(=O)Cc3ccccc3)ccc2O[C@@H]1CN(C)Cc1ccc2c(c1)OCO2 | 13.6% (inactive)
15 | CC[C@]1(O)C[C@@H]2CN(CCc3c([nH]c4ccccc34)[C@@](C(=O)OC)(c3cc4c(cc3OC)N(C)[C@H]3[C@@](O)(C(=O)OC)[C@H](OC(C)=O)[C@]5(CC)C=CCN6CC[C@]43[C@@H]65)C2)C1 | 94.6% (active)
16 | C[C@H](CO)N1C[C@H](C)[C@H](CN(C)Cc2ccc(C(F)(F)F)cc2)OCCCC[C@H](C)Oc2ccc(NS(=O)(=O)c3ccc(Cl)cc3)cc2C1=O | 19.1% (inactive)
17 | COc1cccc(S(=O)(=O)N2CCCCN3[C@H](C2)[C@H](c2ccc(C#CC(C)C)cc2)[C@@H]3CO)c1 | 69.8% (active)
18 | C[C@@H]1CN([C@H](C)CO)C(=O)c2cc(C3=CCCCC3)cnc2O[C@@H]1CN(C)C(=O)c1ccc2c(c1)OCO2 | -9.44% (inactive)
19 | Cc1ccc(COc2ccc(/C=N/NC(=O)CN3CCCCC3)cc2)cc1 | -222% (inactive)
20 | CSc1nc(-c2ccccc2)nc(C(Cl)Cl)n1 | 99.3% (active)
21 | C[C@@H]1CN([C@H](C)CO)C(=O)c2c(c3ccccc3n2C)-c2ccccc2CO[C@H]1CN(C)S(=O)(=O)c1ccccc1F | 40.5% (inactive)
22 | Cc1ccc(S(=O)(=O)N[C@H]2CC[C@H](CC(=O)NCc3ccccc3F)O[C@@H]2CO)cc1 | 3.28% (inactive)

Row | SMILES | inhibition
23 | COc1ccc(CN2C(=O)C(CC(=O)NCc3cccc4ccccc34)CC(C(=O)N3CCOCC3)=C2C)cc1 (stereo not given) | -99.8% (inactive)
24 | Cn1cnc(S(=O)(=O)N2C[C@@H]3N[C@H](C2)C3c2ccc(/C=C/c3ccccc3)cc2)c1 (stereo not given in full) | -2.85% (inactive) and -1.61% (inactive)
25 | O=C(CCl)Nc1cccc(CP(=O)(c2ccccc2)c2ccccc2)c1 | 18.2% (inactive)
26 | CNC[C@@H]1Oc2cc(C#CC3(O)CCCC3)ccc2S(=O)(=O)N([C@@H](C)CO)C[C@H]1C | 9.72% (inactive)
27 | COc1ccccc1NC(=O)N1CC(=O)N2[C@@H](CO)[C@H](c3ccc(C#CC4CC4)cc3)[C@@H]2C1 | -15.3% (inactive)
28 | COc1cccc(-c2ccc3n(c2=O)C[C@H]2[C@H](CO)[C@@H](C(=O)N4CCCCC4)N(C)[C@@H]32)c1 | 10.3% (inactive)
29 | COc1ccc2c3c(n(C)c2c1)[C@@H](CO)N(Cc1ccncc1)CC31CN(C(=O)C2CCC2)C1 | 7.29% (inactive)
30 | Cc1ccc(S(=O)(=O)Nc2ccc3c(c2)C(=O)N([C@H](C)CO)C[C@@H](C)[C@@H](CN(C)C(=O)CCC(F)(F)F)OCCCC[C@@H](C)O3)cc1 | -2.28% (inactive)
31 | O=C(Nc1ccc2c(c1)OCO2)N[C@@H]1CC[C@H](CC(=O)N2CCN(c3ccccc3)CC2)O[C@@H]1CO | -5.75% (inactive)
32 | Cc1cccc(CS(=O)(=O)c2ncc(Cl)c(C(=O)Nc3ccc(F)cc3)n2)c1 | 96.3% (active)
33 | CC(C)=CCc1ccc(O)c(=O)cc1C(C)C | 79.1% (active)
34 | C[C@H](NC(=O)C[C@@H]1CC[C@@H]2[C@H](COC[C@@H](O)CN2C(=O)Nc2cc(Cl)cc(Cl)c2)O1)c1ccccc1 | 49.2% (inactive)
35 | Cc1cc(OC(=O)NCCc2ccc(F)cc2)ccc1F | -1.24% (inactive)
36 | Cc1ccc(S(=O)(=O)CCC(=O)Nc2nnc(CC(C)C)s2)cc1 | 82.8% (active)
37 | CCCNC(=O)Nc1ccc2c(c1)C(=O)N(C)[C@@H]1CC[C@@H](CC(=O)NC)O[C@H]1CO2 | -19.9% (inactive)
38 | COCC(=O)Nc1ccc2c(c1)C(=O)N(C)C[C@@H](OC)[C@H](C)CN(C(=O)c1ccccn1)[C@@H](C)CO2 | 2.92% (inactive)
39 | C[C@H]1CN([C@@H](C)CO)C(=O)Cc2cc(NC(=O)NC3CCCCC3)ccc2O[C@H]1CN(C)S(=O)(=O)c1cccs1 | 11.1% (inactive)
40 | Cn1cnc(S(=O)(=O)N2C[C@@H]3N[C@H](C2)C3c2ccc(-c3ccccc3F)cc2)c1 (stereo not given in full) | 77.5% (active) and 26.1% (inactive)
41 | O=C(C1CCCC1)N1CCCCN2[C@@H](CO)[C@H](c3ccc(-c4cccc(F)c4)cc3)[C@@H]2C1 | 6.9% (inactive)
42 | O=C(C1CCC1)N1C[C@H]2[C@@H](c3ccccc31)[C@@H](CO)N2C(=O)c1ccccc1F | 5.48% (inactive)
43 | O=C(Nc1ccccc1)N1CCCCN2[C@H](CO)[C@@H](c3ccc(C#Cc4ccccn4)cc3)[C@H]2C1 | 10.2% (inactive)
44 | CNC(=O)C[C@H]1CC[C@@H]2[C@@H](COc3ccc(NC(=O)c4ccc(F)c(F)c4)cc3C(=O)N2C)O1 | -18.3% (inactive)

Row | SMILES | inhibition
45 | C[C@@H]1CN([C@H](C)CO)C(=O)c2cccc(NC(=O)c3nc4ccccc4s3)c2O[C@H]1CN(C)Cc1ccccc1 | -1.34% (inactive)
46 | C=CCC[C@H](Cc1ccc(F)cc1)C(=O)OC[C@@H](Cc1c[nH]c2ccccc12)NC(=O)[C@H](CC=C)CC(=O)N[C@H](CO)Cc1ccccc1 | 75.3% (active)
47 | COc1ccc(S(=O)(=O)N(C)C[C@H]2OCCCC[C@H](C)Oc3ccc(NS(=O)(=O)c4ccc(F)cc4)cc3C(=O)N([C@@H](C)CO)C[C@@H]2C)cc1 | 75.4% (active)
48 | O=C(CN1CCOCC1)NCC[C@@H]1CC[C@@H](NC(=O)Nc2ccccc2)[C@H](CO)O1 | -2.03% (inactive)
49 | Cc1ccc(-c2nc3ccc(Cl)cn3c2Cc2ccccc2)cc1 | -103% (inactive)
50 | Cc1cccc(-c2nc3ccc(C(=O)NCCN4CCN(C)CC4)cc3nc2-c2cccc(C)c2)c1 | 50.9% (inactive)
51 | CC(=O)Nc1ccc(C=CC(=O)c2ccc([N+](=O)[O-])cc2)cc1 | 15.2% (inactive)
52 | Cc1ccc(C)c(Cn2nnc3c(=O)[nH]c(C(=O)Nc4ccc(F)cc4)nc32)c1 | -3.4% (inactive)
53 | O=C(C[C@@H]1CC[C@@H]2[C@H](COC[C@@H](O)CN2Cc2cc(F)cc(F)c2)O1)NCc1cccc(F)c1 | 16% (inactive)
54 | O=C(C[C@@H]1C[C@@H]2c3cc(NC(=O)NC4CCCC4)ccc3O[C@@H]2[C@@H](CO)O1)NCc1ccccc1 | -4.64% (inactive)
55 | O=C(Nc1ccccc1F)N1CC(=O)N2[C@@H](CO)[C@H](c3ccc(C#CC4CCCC4)cc3)[C@@H]2C1 | 11.2% (inactive)
56 | CCCc1cn(CC[C@H]2CC[C@@H](NS(=O)(=O)c3ccccc3Cl)[C@@H](CO)O2)nn1 | -2.22% (inactive)
57 | C[C@H](CO)N1C[C@H](C)[C@@H](CN(C)CC2CCCCC2)Oc2ccc(NC(=O)Cn3cnnn3)cc2CC1=O | -19.1% (inactive)
58 | CNC(=O)C[C@@H]1CC[C@@H]2[C@@H](COc3ccc(NC(=O)c4ccc(F)cc4)cc3C(=O)N2C)O1 | -7.92% (inactive)
59 | C[C@@H]1CCCCO[C@@H](CN(C)Cc2ccc(C(=O)O)cc2)[C@H](C)CN([C@H](C)CO)C(=O)c2cc(NS(=O)(=O)c3cccs3)ccc2O1 | 0.438% (inactive)
60 | C[C@H]1CN([C@@H](C)CO)C(=O)Cc2cc(NC(=O)Nc3ccc(F)cc3)ccc2O[C@H]1CN(C)C(=O)Nc1ccc(C(F)(F)F)cc1 | 59.7% (inactive)
61 | O=C(C1CCC1)N1CCCCN2[C@H](C1)[C@@H](c1ccc(C#CC3CCCC3)cc1)[C@@H]2CO | 36.8% (inactive)
62 | COc1ccc(NC(=O)N(C)C[C@@H]2Oc3ccc(NC(=O)CCCN(C)C)cc3CC(=O)N([C@H](C)CO)C[C@H]2C)cc1 | 2.7% (inactive)
63 | CCCC#Cc1ccc([C@H]2[C@@H](CO)N3CCCCN(S(=O)(=O)Cc4ccccc4)C[C@H]23)cc1 | 86.5% (active)
64 | COCC(=O)N(C)C[C@H]1[C@@H](c2ccc(-c3cccnc3)cc2)[C@H](CO)N1C(C)=O | 0.314% (inactive)
65 | COc1ccc(CN2C(=O)C(CC(=O)NCCCCc3ccccc3)CC(C(=O)N3CCOCC3)=C2C)cc1 (stereo not given) | 91.4% (active)
